# Data reported in PubChem BioAssay (NCI).
# Several values for one entry are separate records, joined by “and”; a condition that tells them apart may be missing. Identical values can stand only once. This is part of a sample that, as a whole, favours compounds with a hit. Of some 83,000 tested, about 20% had one in any assay.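 Treatment: one concentration, 48 hours, 96-well format. Scoring: percent growth, with anything below 10 considered active.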 Unmarked numbers belong to inactive results. Activity calls are given as the source filed them.
# Tested on: MDA-MB-468 breast
# Assay: NCI-60 one-dose screen, 48 h (100 = growth as untreated, 0 = no growth, -100 = all killed)
# Details: 10 µM unless noted
row,SMILES,growth
1,COc1ccc(/C=C/c2nc(NCCCN(C)C)c3ccccc3n2)cc1,-43.8% (active)
2,COc1ccc([C@H]2[C@H](O)C(=O)N2c2cc(OC)c(OC)c(OC)c2)cc1Cl,10.9%
3,CC(N)C(Cc1ccccc1)c1ccc(Cl)cc1 (stereo not given),83.1%
4,Nc1c(C(=O)Nc2cccc(Cl)c2)sc2ncc(Br)cc12,94.1%
5,CCCNC(=O)c1cn2ncnc(Nc3cc(C(=O)NC4CC4)ccc3C)c2c1C,73%
6,O=C(O)C(Cc1ccccc1)N1C(=O)/C(=C/C(Cl)=C/c2ccc([N+](=O)[O-])cc2)SC1=S (stereo not given),-12.8% (active)
7,C=CC(=O)N1CC=C(c2cc3c(N[C@H](C)c4ccccc4)ncnc3[nH]2)CC1,33.3%
8,O=C(NCCCNc1cc(-c2cn(-c3ccccc3)nc2-c2cccc(O)c2)ccn1)Nc1cccc(C(F)(F)F)c1,11.2%
9,Clc1cccc(Nc2nc(Nc3cnc4ccccc4c3)c3[nH]cnc3n2)c1,86%
10,CCSc1nc2scc(C)c2c(=O)[nH]1,110%
11,C#CCOC(=O)C(N)CSSCC(N)C(=O)O (stereo not given),109%
12,CCOC(=O)c1c(C)nc2c(c1N)CC(=O)N2Cc1cc(OC)c(OC)c(OC)c1,-4.22% (active)
13,COc1cccc(C(=O)N(c2ccc(F)c(F)c2)C(C(=O)NC(C)(C)C)c2cc3c(C)cc(C)cc3nc2Cl)c1 (stereo not given),35.2%
14,O=C(Nc1ccc2c(ccn2Cc2ccccn2)c1)c1ccnnc1,89.7%
15,O=C(CI)Nc1ccc(O)c2ccccc12,-71.7% (active)
16,OC(c1cc2ccc(C(F)(F)F)cc2c2cc(C(F)(F)F)ccc12)C1CCCCN1 (stereo not given),-74% (active)
17,CN1CCN(CCCOc2cccc3nc(Nc4ccc(F)c(F)c4)ccc23)CC1,-67.3% (active)
18,CCc1[nH]nc(-c2ccc(OC)cc2)c1-c1ccccc1OCCN(CC)CC,87.8%
19,CCC1(C)OC(=O)NC1=O (stereo not given),107%
20,COC(=O)c1ccc(NC(=O)CCl)cc1,83.2%

row,SMILES,growth
1,O=C(Nc1ccc(Cl)c(C(F)(F)F)c1)Nc1ccc2oc(=O)ccc2c1,24.8%
2,O=c1c2sc3ncc(Br)cc3c2ncn1-c1cccc(Cl)c1,89.8%
3,CC12CCCCC1C(C(N)=O)C(=O)O2 (stereo not given),122%
4,Cc1nc2sc(C(=O)Nc3cccc(Br)c3)c(N)c2cc1C(=O)c1ccc(C(F)(F)F)cc1,90.6%
5,COc1ccc(Cn2c(NCCN=C(N)N)nc(=O)n(Cc3ccc(F)cc3)c2=O)cc1,56.7% and 33.4%
6,O=S(=O)(Oc1ccc(-c2ccc3sccc3c2)cc1)c1ccc(F)cc1,86.9%
7,COC12C=C/C(=C(/C(=O)OCCSc3ccnn3C)C(=O)CCCCCCCCC3(OC)C=C/C(=C(/C(=O)OCCSc4ccnn4C)C(=O)CCCCCCCC1)O3)O2,-6.23% (active)
8,CCCCCCNC(=O)Oc1ccc(/C(=C(/C)c2ccc(Cl)cc2)c2ccc(OCCN3CCCCCC3)cc2)cc1,35.9%
9,O=C(Nc1ncc(Cc2cc(Cl)ccc2Cl)s1)c1cccs1,18%
10,CC(C)(C)c1nc(-c2cccc(NS(=O)(=O)c3c(F)cccc3F)c2F)c(-c2ccnc(N)n2)s1,140%
11,CN(C)c1ccc(-c2ccc3[nH]c(=O)nc(-c4ccc(F)cc4)c3c2)cn1,1.22% (active)
12,CN1CCN(Cc2ccc(NC(=O)c3[nH]ncc3Nc3ncnc4sc5c(c34)CCCC5)cc2)CC1,-58.7% (active)
13,O=C(Nc1ccc(Cl)cc1F)c1cc(I)ccc1O,41.4%
14,O=[n+]1ccn([O-])c2ccccc21,86.9%
15,CC1=C/C(=C(\c2ccc(N(C)C)cc2)c2ccc([N+](C)(C)C)cc2)C=CC1=[N+](C)C,70.6%
16,CC1CN(CC(O)c2ccc(Br)cc2)CCO1 (stereo not given),115%
17,COc1cc(-c2nc3ccc(C)cc3[nH]2)ccc1OCC(=O)N=Nc1c(O)[nH]c2ccc(Cl)cc12,-48.7% (active)
18,CN1CCN(Cc2ccc(NC(=O)c3cncc(C#Cc4cnc(N)cc4C#N)c3)cc2C(F)(F)F)CC1,-4.22% (active)
19,CN(Cc1cc(Br)cc(Br)c1O)Cc1cc(Br)cc(Br)c1O,-1.21% (active)
20,O=C(NC1CCCCC1)c1ccc(Nc2ncnc3c2cnn3-c2ccccc2)cc1,76.1%
